# Measurements: PubChem BioAssay (NCATS)
# Values without a mark were called inactive. Results filed as inconclusive are left out. A call without a number means that no potency is given here. The source made the active and inactive calls. Unless noted, the call rests on the fitted dose curve; in most records, active means well fitted curve in the direction sought with a large enough effect; inconclusive means small, poorly fitted or top-dose-only effect, or another doubt; inactive means no such curve, though single readings can be large; an effect the other way counts as inactive or inconclusive.
# How the values were obtained:
# [1] = biological target: Glutathione peroxidase 1 (Homo sapiens) (UniProt P07203); experiment: Primary qHTS Assay for Inhibitors of Recombinant Selenoprotein Glutathione Peroxidase 1 (GPX1) (AID 1845191); further: nearly all actives have a fitted effect of over 65% in size
# Procedure, shortened: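 Recombinant GPX1 (10 nM final) was preincubated with compound for 30 min at room temperature, then reacted with 1 mM GSH, 0.5 mM CHP, 0.5 mM NADPH and 100 nM glutathione reductase; NADPH fluorescence (340/450 nm) was read at 0 and 15 min.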
# [2] = AP1 Signaling Pathway (AID 357; active means well fitted curve in either direction with a large enough effect, not every such curve was filed as active); details: ME-180 AP-1-bla reporter, EGF-induced, beta-lactamase ratio, 5 h; at 7.69 µM (top of the series) unless noted
# Procedure, shortened: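 AP-1-bla ME-180 cells with beta-lactamase reporter under AP-1 response element, stimulated with EC50 EGF; compounds titrated, 5 hours at 37 degrees Celsius. CCF4 read at 460/530 nm ratio; positive and negative modulators judged by AC50.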
# [3] = biological target: Cytochrome P450 1A2 (Homo sapiens) (UniProt P05177); experiment: p450-cyp1a2 (AID 410; calls by dose curve; further: potency means the concentration at half of the fitted maximal effect)
# Procedure, shortened: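 20nM CYP1A2 with 100uM Luciferin-ME (at Km) in 100mM KPO4; compound preincubated 10 min, NADPH regeneration added, 60 min at room temperature. Luciferin quantified by luminescence after detection reagent; normalized to 57 uM furafylline.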
# [4] = NFAT Signaling Pathway (AID 444; active means well fitted curve in either direction with a large enough effect, not every such curve was filed as active;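 further: carbachol stimulus at about its EC50 of 1 µM final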); details: Jurkat NFAT-bla M1, carbachol, beta-lactamase ratio, 5 h; at 7.69 µM (top of the series) unless noted
# Procedure, shortened: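 Jurkat cells carrying an NFAT-driven β-lactamase reporter and co-transfected muscarinic M1 receptor were treated with compound plus carbachol (1 uM final, an EC50 level) for 5 h at 37 °C. CCF4 loading followed for 1 h at RT; 460/530 nm ratio gave %activity.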
# [5] = Stat Signaling Pathway (AID 446; active means well fitted curve in either direction with a large enough effect, not every such curve was filed as active;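 further: ME-180 cervical cancer cells given 40 pM IL-6 alongside compound; SIE-controlled beta-lactamase reporter measured as 460/530 nm FRET emission ratio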)
# Procedure, shortened: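 ME-180 SIE-bla cells; overnight plating; cpd + IL-6 40 pM, 5 h, 37 C; LiveBLAzer 2.5 h RT; 460/530 nm emission ratio. Normalized to 300 pM IL-6 and 125 nM JAK inhibitor controls.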
# [6] = biological target: Glucocorticoid receptor (Homo sapiens) (UniProt P04150); experiment: GR-EFC Redistribution (AID 451; calls by dose curve; further: potency means the concentration at half of the fitted maximal effect); details: CHO-K1 GR-EFC translocation, beta-gal luminescence, 2 h
# Procedure, shortened: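 CHO-K1 cells stably expressing nuclear-localized β-gal enzyme acceptor and GR fused C-terminally to the enzyme donor fragment; ligand-driven nuclear translocation restores β-gal by complementation. Compounds titrated up to 46 uM final, 2 h at 37 °C; luminescence read.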
# [7] = biological target: Mitogen-activated protein kinase 10 (Mus musculus) (UniProt Q61831); experiment: JNK3 AlphaScreen Assay (AID 530; active means well fitted curve in either direction with a large enough effect, not every such curve was filed as active;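 further: kinase came from lysate of stimulated human HepG2 cells; signal reports phosphorylation of biotinylated GST-cJun 1-79 at Ser73 with 10 µM ATP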)
# Procedure, shortened: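 Inhibitors reduce antibody binding to phosphorylated biotin-cJun, lowering AlphaScreen luminescence. Lysates from HepG2 cells pre-activated by IL-1beta plus TNF-alpha supplied JNK3; compounds were titrated.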
# [8] = biological target: 3',5'-cyclic-AMP phosphodiesterase 4B (Homo sapiens) (UniProt Q07343); experiment: qHTS Assay for Inhibitors of PDE-IV (AID 607; active means well fitted activation curve with a large enough effect in the main read-out, with a control signal flat, not every such curve was filed as active)
# Procedure, shortened: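 ACTOne HEK293 cells carry a modified cAMP-gated CNG channel and express endogenous PDE4; plated 1000 cells/well, compounds up to 22.9 uM final. Membrane-potential dye fluorescence (ex 535/em 590) was read; parental cells received 10 uM forskolin + 100 uM RO 20-1724.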
# [9] = biological target: Cytochrome P450 3A4 (Homo sapiens) (UniProt P08684); experiment: qHTS Assay for Activators of Cytochrome P450 3A4 (AID 885); further: nearly all actives have a fitted effect of over 65% in size
# Procedure, shortened: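 20nM CYP3A4 + 25uM Luciferin-PPXE (=KM), 200mM KPO4; cpd 10 min RT; NADPH regen, 60 min RT; stop w/ detection buffer, 20 min; luminescence. Normalized to 57 uM ketoconazole.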
# [10] = biological target: Cytochrome P450 2D6 (Homo sapiens) (UniProt P10635); experiment: qHTS Assay for Inhibitors and Substrates of Cytochrome P450 2D6 (AID 891); further: potency means the concentration at half of the fitted maximal effect; nearly all actives have a fitted effect of over 60% in size
# Procedure, shortened: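 Human CYP2D6 (5 nM) with 30 uM Luciferin-ME EGE (at Km) in 100 mM KPO4, compound preincubated 10 min, then NADPH regeneration system for 60 min at room temperature. Luciferin read by luminescence; normalized to 1.43 uM quinidine.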
# [11] = biological target: Cytochrome P450 2C19 (Homo sapiens) (UniProt P33261); experiment: qHTS Assay for Inhibitors and Substrates of Cytochrome P450 2C19 (AID 899); further: potency means the concentration at half of the fitted maximal effect; nearly all actives have a fitted effect of over 60% in size
# Procedure, shortened: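 In 50mM KPO4, the reaction held 5nM enzyme and KM-level (10uM) Luciferin-H EGE; it ran 60 min at 37C after NADPH regeneration and a 10 min compound preincubation. Luminescence values were scaled to 57uM ketoconazole as complete inhibition.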
# [12] = biological target: Dual specificity protein kinase CLK4 (Homo sapiens) (UniProt Q9HAZ1); experiment: qHTS Assay for Inhibitors of CDC-like Kinase 4 (ADP-FP Assay) (AID 1795); further: nearly all actives have a fitted effect of over 60% in size; further: potency means the concentration at half of the fitted maximal effect;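 on activity change, negative = inhibition: recombinant human CLK4 phosphorylating RS repeat peptide at 1 µM ATP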
# Procedure, shortened: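 Inhibition of ADP formation by 6.25 nM Clk4 is measured using 1 uM ATP and 100 uM RS repeat peptide over one hour. Produced ADP displaces a fluorescent tracer from antibody, lowering polarization.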
# [13] = biological target: Glucocorticoid receptor (Homo sapiens) (UniProt P04150); experiment: GR-GFP Redistribution (AID 450;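 active means compounds whose dose series gives a full or clear partial fitted curve of increased nuclear translocation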; further: potency means the concentration at half of the fitted maximal effect); details: U2OS GR-GFP nuclear translocation, laser cytometry, 2 h
# [14] = biological target: Ubiquitin carboxyl-terminal hydrolase 1 (Homo sapiens) (UniProt O94782); experiment: Inhibitors of USP1/UAF1: Pilot qHTS (AID 504865);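 further: rhodamine fluorescence freed from ubiquitin-rhodamine substrate followed over time; top concentration of the series differs between compounds; nearly all actives have a fitted effect of over 35% in size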
# Procedure, shortened: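 Kinetic fluorescence assay: 1nM USP1/UAF1, 15 min compound preincubation, then 150nM Ub-Rho; 480/540 nm.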
# Chain of Glucocorticoid receptor (Homo sapiens) (P04150 whole entry, looked up, the tested form may be a part): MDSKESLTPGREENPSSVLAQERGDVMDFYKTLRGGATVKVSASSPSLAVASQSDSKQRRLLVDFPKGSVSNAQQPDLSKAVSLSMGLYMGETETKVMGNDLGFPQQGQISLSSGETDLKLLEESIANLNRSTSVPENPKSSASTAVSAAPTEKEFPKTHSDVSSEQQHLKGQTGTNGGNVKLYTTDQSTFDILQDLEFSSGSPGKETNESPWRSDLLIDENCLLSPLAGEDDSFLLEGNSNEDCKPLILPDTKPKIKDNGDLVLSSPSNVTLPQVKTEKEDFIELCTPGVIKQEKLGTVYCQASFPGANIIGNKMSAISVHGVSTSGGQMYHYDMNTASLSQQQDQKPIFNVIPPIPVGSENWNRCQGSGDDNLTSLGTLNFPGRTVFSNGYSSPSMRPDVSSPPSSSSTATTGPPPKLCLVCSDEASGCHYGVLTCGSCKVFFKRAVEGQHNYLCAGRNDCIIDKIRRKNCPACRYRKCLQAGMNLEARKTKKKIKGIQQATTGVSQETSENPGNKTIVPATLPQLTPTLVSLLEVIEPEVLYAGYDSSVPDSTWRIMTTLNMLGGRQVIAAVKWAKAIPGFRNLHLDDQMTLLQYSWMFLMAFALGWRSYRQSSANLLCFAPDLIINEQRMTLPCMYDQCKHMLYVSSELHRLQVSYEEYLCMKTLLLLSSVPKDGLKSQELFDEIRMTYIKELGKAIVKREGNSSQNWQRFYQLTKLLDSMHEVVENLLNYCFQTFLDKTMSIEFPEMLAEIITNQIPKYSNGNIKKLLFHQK
# Chain of Dual specificity protein kinase CLK4 (Homo sapiens) (Q9HAZ1 whole entry, looked up): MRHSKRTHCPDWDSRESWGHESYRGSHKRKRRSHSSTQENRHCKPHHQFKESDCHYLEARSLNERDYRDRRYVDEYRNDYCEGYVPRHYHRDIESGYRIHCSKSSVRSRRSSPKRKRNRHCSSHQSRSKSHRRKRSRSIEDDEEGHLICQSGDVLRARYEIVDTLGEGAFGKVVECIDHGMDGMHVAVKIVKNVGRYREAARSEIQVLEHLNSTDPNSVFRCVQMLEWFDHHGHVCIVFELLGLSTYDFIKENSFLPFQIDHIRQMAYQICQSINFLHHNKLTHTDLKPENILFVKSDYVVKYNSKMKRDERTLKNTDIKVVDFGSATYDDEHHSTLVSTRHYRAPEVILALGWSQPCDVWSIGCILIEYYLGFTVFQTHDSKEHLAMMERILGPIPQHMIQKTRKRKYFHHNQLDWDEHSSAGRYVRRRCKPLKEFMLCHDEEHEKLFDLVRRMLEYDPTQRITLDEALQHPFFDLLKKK
# Chain of Glutathione peroxidase 1 (Homo sapiens) (P07203 whole entry, looked up): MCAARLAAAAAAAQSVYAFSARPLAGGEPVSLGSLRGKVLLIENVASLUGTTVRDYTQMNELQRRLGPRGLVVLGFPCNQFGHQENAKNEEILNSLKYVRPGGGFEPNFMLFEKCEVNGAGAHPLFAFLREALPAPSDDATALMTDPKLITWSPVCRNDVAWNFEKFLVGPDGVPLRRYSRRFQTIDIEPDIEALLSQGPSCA
# Chain of Cytochrome P450 3A4 (Homo sapiens) (P08684 whole entry, looked up): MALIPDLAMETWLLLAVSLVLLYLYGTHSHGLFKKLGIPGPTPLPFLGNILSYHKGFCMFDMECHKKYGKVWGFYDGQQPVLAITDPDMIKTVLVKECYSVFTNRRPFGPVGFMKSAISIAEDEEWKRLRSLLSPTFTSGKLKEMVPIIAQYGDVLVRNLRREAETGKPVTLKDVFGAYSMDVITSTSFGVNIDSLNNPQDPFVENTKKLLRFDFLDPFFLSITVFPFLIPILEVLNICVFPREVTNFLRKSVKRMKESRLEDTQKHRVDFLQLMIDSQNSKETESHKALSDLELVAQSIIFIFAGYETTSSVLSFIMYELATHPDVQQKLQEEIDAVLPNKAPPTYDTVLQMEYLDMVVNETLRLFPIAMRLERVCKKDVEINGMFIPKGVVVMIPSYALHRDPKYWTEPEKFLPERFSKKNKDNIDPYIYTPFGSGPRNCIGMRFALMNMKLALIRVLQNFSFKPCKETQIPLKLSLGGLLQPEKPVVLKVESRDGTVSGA
# Chain of 3',5'-cyclic-AMP phosphodiesterase 4B (Homo sapiens) (Q07343 whole entry, looked up): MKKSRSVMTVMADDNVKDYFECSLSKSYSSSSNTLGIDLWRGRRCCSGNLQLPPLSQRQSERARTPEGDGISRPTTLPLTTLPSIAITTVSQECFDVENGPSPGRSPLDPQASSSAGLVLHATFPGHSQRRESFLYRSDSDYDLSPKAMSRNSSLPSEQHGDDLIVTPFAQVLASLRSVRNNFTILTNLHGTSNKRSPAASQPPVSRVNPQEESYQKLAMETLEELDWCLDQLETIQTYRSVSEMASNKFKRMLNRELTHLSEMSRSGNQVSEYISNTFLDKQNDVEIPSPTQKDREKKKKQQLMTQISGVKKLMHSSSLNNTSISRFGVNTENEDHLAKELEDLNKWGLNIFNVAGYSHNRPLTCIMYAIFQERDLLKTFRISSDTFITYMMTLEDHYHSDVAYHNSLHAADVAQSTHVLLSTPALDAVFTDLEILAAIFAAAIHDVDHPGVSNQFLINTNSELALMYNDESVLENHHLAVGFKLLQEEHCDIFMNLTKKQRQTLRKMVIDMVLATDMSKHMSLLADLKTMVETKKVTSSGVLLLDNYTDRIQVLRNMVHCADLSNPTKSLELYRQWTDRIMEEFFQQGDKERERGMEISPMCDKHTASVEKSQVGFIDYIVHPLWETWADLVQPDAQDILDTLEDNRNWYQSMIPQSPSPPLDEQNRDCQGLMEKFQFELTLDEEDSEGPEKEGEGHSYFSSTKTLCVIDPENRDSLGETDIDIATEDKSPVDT
# Chain of Cytochrome P450 1A2 (Homo sapiens) (P05177 whole entry, looked up): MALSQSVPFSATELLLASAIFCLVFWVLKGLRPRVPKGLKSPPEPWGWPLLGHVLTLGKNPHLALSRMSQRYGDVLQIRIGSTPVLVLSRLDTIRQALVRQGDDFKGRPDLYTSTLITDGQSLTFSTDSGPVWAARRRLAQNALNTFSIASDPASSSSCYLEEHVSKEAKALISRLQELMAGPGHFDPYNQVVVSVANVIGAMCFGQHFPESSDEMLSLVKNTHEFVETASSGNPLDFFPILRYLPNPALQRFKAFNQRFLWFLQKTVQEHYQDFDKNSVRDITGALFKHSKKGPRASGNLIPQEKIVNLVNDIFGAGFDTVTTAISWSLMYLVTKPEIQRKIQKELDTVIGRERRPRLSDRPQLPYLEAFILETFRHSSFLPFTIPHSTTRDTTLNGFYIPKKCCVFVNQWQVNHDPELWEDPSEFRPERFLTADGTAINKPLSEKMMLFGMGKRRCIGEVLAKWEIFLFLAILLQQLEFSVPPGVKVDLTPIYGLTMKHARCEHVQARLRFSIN
# Chain of Ubiquitin carboxyl-terminal hydrolase 1 (Homo sapiens) (O94782 whole entry, looked up): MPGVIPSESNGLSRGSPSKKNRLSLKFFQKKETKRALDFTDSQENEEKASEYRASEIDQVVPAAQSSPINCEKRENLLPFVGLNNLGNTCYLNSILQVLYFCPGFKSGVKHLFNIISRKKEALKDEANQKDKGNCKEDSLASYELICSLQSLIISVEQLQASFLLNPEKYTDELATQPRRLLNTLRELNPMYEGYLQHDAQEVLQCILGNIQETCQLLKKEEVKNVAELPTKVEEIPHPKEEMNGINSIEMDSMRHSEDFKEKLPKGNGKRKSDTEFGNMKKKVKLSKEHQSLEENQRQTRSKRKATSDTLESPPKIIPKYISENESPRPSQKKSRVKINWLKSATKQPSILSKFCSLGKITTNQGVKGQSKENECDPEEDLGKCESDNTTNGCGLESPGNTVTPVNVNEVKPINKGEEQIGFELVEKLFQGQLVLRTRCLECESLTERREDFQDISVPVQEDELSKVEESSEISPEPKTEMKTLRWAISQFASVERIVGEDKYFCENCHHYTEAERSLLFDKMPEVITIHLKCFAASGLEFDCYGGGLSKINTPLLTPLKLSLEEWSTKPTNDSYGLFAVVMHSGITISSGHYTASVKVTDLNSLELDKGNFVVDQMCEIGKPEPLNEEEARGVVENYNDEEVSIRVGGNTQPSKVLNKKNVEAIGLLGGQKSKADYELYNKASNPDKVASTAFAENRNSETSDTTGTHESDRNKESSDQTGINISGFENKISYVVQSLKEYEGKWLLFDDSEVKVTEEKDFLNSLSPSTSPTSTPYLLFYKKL
# Chain of Cytochrome P450 2C19 (Homo sapiens) (P33261 whole entry, looked up): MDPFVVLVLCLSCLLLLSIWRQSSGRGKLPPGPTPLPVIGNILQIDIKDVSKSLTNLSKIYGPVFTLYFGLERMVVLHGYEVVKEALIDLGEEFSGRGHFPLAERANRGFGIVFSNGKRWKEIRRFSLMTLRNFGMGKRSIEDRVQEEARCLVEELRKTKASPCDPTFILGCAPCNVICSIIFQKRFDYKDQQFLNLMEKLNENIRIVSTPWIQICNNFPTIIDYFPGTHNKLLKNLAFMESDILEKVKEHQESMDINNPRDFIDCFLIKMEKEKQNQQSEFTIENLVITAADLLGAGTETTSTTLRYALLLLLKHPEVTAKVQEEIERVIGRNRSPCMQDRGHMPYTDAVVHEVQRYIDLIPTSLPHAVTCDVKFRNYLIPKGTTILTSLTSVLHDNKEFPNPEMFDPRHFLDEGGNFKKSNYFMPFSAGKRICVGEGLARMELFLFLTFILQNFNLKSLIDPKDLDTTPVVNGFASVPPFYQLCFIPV
# Chain of Cytochrome P450 2D6 (Homo sapiens) (P10635 whole entry, looked up): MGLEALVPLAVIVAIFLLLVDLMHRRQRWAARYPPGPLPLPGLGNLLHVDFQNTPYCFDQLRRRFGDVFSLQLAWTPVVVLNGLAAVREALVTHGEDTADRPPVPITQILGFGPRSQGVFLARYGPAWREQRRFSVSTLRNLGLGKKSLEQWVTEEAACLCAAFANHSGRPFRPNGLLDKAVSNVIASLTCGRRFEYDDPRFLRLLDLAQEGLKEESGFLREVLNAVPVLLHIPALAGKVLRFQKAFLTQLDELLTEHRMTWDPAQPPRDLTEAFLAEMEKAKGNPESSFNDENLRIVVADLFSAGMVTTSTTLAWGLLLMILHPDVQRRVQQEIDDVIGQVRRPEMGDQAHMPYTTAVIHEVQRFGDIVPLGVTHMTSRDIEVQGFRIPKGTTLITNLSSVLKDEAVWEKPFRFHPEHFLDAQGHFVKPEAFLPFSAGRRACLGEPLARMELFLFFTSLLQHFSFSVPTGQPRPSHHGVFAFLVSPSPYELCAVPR
smiles,measurement,setting,value
CN1CCN(C(c2ccc(Cl)cc2Cl)c2sc3nc(-c4ccco4)nn3c2O)CC1 (stereo not given),Potency,[1],inactive
CCCCCCCCCC(=O)OCCN1CCN(CC/C=C2\c3ccccc3Sc3ccc(C(F)(F)F)cc32)CC1,Potency,[1],inactive
CC(=O)OC[C@H]1O[C@@H](n2cnc(N)nc2=O)[C@H](OC(C)=O)[C@@H]1OC(C)=O,Potency,[1],inactive
COc1ccc(S(=O)(=O)ON=C2C=C(C)C(=O)C(C)=C2)cc1,Potency,[1],inactive
CN(C)c1ccc(-c2cncnc2NCCc2cnc[nH]2)cc1,"activity change, negative = inhibition",[2],-28.6%
same,Potency,[3],1.26 µM (active)
same,"activity change, negative = inhibition",[4],-15.1%
same,outcome,[5],inactive
same,Potency,[6],> 46 µM
same,Potency,[7],inactive
same,Potency,[8],inactive
same,outcome,[9],inactive
same,Potency,[10],5.01 µM (active)
same,Potency,[11],0.0794 µM (active)
same,Potency,[12],inactive
Cc1cncc(CN2CCC(=C3c4ccc(Cl)cc4CCc4cccnc43)CC2)c1,Potency,[1],inactive
COc1cccc(-n2c(=O)[nH]c3cc(Cl)n(-c4ccc(-c5cccc(OC)c5O)cc4)c3c2=O)c1,Potency,[1],inactive
CC(C)(O)CNc1ncc(-c2ccnc(Nc3ccnc(Cl)c3)n2)c(CC2CC2)n1,Potency,[1],inactive
Cc1nc2c(c(C)c1CCC(=O)N1CCN(c3ccccc3)CC1)c(=O)n(C)c(=O)n2C,Potency,[1],inactive
Cc1cccc(N2C(=O)N(Cc3ccc(C(C)(C)C)cc3)c3ccccc3S2(=O)=O)c1,Potency,[1],inactive
CCCCCCCCCCCCCCCCOc1nc2ccc(C)cc2c(=O)o1,Potency,[1],inactive
CC(c1ccc(-c2ccc(CC(=O)O)cn2)cc1)N1CCCCC1 (stereo not given),Potency,[1],inactive
CC(C)N(CCCCOCC(=O)O)c1cnc(-c2ccccc2)c(-c2ccccc2)n1,Potency,[1],inactive
COc1cccc(N2CCN(C(=O)Cn3ncc4c3-c3ccccc3OC4)CC2)c1,Potency,[1],inactive
c1ccc(Nc2nc(-c3ccoc3)nc3ccccc23)cc1,"activity change, negative = inhibition",[2],0.696%
same,"activity change, negative = inhibition",[4],2.6%
same,outcome,[5],inactive
same,Potency,[7],inactive
same,outcome,[9],inactive
same,Potency,[12],7.94 µM (active)
CCOC(=O)[C@H](C)C[C@@H](Cc1ccc(-c2ccccc2)cc1)NC(=O)CCC(=O)O,Potency,[1],inactive
Nc1ccccc1NC(=O)CCCCCCC(=O)Nc1ccccc1,Potency,[1],inactive
O=C(O)c1ccc2nc(-c3cc(Cl)cc(Cl)c3)oc2c1,Potency,[1],inactive
COc1ccc2[nH]cc(CCNc3nc(-c4c(C)noc4C)nc4ccccc34)c2c1,"activity change, negative = inhibition",[2],-24.6%
same,Potency,[13],> 46 µM
same,Potency,[6],> 46 µM
same,Potency,[7],inactive
same,Potency,[8],inactive
same,Potency,[12],inactive
same,Potency,[14],inactive
CNCCN1CCC(OCc2ccccc2)CC1,Potency,[1],inactive
Cn1cc(C(=O)Cc2ccccc2)cc1/C=C/C(=O)NO,Potency,[1],inactive
CCc1c(C(=O)Nc2cc(S(=O)(=O)N(CC)CC)ccc2O)[nH]c(C)c1C(C)=O,Potency,[1],inactive
CCC(Sc1nnc2c(n1)[nH]c1ccccc12)C(=O)N1c2ccccc2Sc2ccccc21 (stereo not given),Potency,[1],inactive
CC[C@@]1(O)CC2CN(CCc3c([nH]c4ccccc34)[C@](C(=O)OC)(c3cc4c(cc3OC)N(C)C3[C@@](O)(C(N)=O)[C@H](O)[C@]5(CC)C=CCN6CC[C@@]43[C@@H]65)C2)C1 (stereo not given in full),Potency,[1],inactive
